Experimental data as given in the supplement of paper PMC10127200.
Structures can show the parent of a compound that is named as a salt.

Assays:
Assay in all cases: Euclidean distance of Cell Painting phenotypic profile (signed KS, 77 features) to DMSO centroid (dimensionless distance); higher = stronger phenotypic change vs DMSO (phenoactivity)
Conditions in all cases: 48 h; 5 or 10 uM (library dependent)
786-O = system: 786-O
Procedure, shortened: (§1)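 Phenoactivity is defined as the Euclidean distance from a compound profile to the median vehicle profile. Each profile comprised 77 Harmony features, scored as signed Kolmogorov-Smirnov statistics versus same-plate vehicle wells, then plate-position corrected, correlation-weighted and replicate-averaged at the top dose. Five cancer lines and one healthy fibroblast line were exposed to library compounds for 48 h at 10 or 5 uM (0.1% DMSO final).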

A549 = system: A549
Procedure, shortened: as §1

FB = system: FB
Procedure, shortened: as §1

HEPG2 = system: HEPG2
Procedure, shortened: as §1

OVCAR4 = system: OVCAR4
Procedure, shortened: as §1

DU145 = system: DU145
Procedure, shortened: as §1

For `CC[C@@]1(O)C(=O)OCc2c1cc1n(c2=O)Cc2cc3ccccc3nc2-1` [Camptothecin], the Euclidean distance (786-O) was 3.86, the Euclidean distance (A549) was 3.88 and the Euclidean distance (FB) was 4.14. The Euclidean distance (HEPG2) was 2.87 and the Euclidean distance (OVCAR4) was 3.96.
`CCN1CCN(C(=O)Cc2ccc(Nc3ncc(F)c(Nc4ccc(C(=O)Nc5ccccc5Cl)cc4)n3)cc2)CC1` [Aurora A Inhibitor I] was tested, and the Euclidean distance (786-O) was 5.7, the Euclidean distance (A549) was 4.77 and the Euclidean distance (DU145) was 1.39. It also gave an Euclidean distance (FB) of 3.33, an Euclidean distance (HEPG2) of 4.52 and an Euclidean distance (OVCAR4) of 3.43.
Compound `CO[C@]12C[C@@H](COC(=O)c3cncc(Br)c3)CN(C)[C@@H]1Cc1cn(C)c3cccc2c13` [Nicergoline] has an Euclidean distance (786-O) of 1.37, an Euclidean distance (A549) of 0.701 and an Euclidean distance (FB) of 0.963. The Euclidean distance (HEPG2) was 0.72 and the Euclidean distance (OVCAR4) was 0.762.
`Cc1ccc(-n2nccn2)c(C(=O)N2CCN(c3nc4cc(Cl)ccc4o3)CC[C@H]2C)c1` [Suvorexant (MK-4305)] showed an Euclidean distance (786-O) of 0.574, an Euclidean distance (A549) of 1.02 and an Euclidean distance (DU145) of 0.945. For the same compound, the Euclidean distance (FB) was 0.9, the Euclidean distance (HEPG2) was 2.25 and the Euclidean distance (OVCAR4) was 0.979.
Work on `CC(=O)c1c(O)cc(C)oc1=O` [Sodium dehydroacetate] yielded an Euclidean distance (786-O) of 0.865, an Euclidean distance (A549) of 0.572 and an Euclidean distance (FB) of 0.998. It also gave an Euclidean distance (HEPG2) of 0.348 and an Euclidean distance (OVCAR4) of 0.896.
`CN1CCCCC1Cn1cc(C(=O)c2cc([N+](=O)[O-])ccc2I)c2ccccc21` (stereo not given) was tested, and the Euclidean distance (786-O) was 0.823, the Euclidean distance (A549) was 1.18 and the Euclidean distance (DU145) was 1.02. It also gave an Euclidean distance (FB) of 1.47 and an Euclidean distance (OVCAR4) of 1.19.
For `COc1cc2c(cc1OC)[C@@]13CCN4CC5=CCO[C@H]6CC(=O)N2[C@H]1[C@H]6[C@H]5C[C@H]43` [Brucine sulfate salt hydrate], the Euclidean distance (786-O) was 1.36, the Euclidean distance (A549) was 0.862 and the Euclidean distance (DU145) was 0.987. The Euclidean distance (FB) was 1.47, the Euclidean distance (HEPG2) was 0.722 and the Euclidean distance (OVCAR4) was 0.846.
`C[C@]12CC[C@H]3[C@@H](CC[C@@]45O[C@@H]4C(O)=C(C#N)C[C@]35C)[C@@H]1CC[C@@H]2O` [Trilostane] gave an Euclidean distance (786-O) of 1.94, an Euclidean distance (A549) of 1.35 and an Euclidean distance (FB) of 0.851. The Euclidean distance (HEPG2) was 1.01 and the Euclidean distance (OVCAR4) was 1.12.
`CC(C)(O)C(Cl)(Cl)Cl` [Chlorobutanol] gave an Euclidean distance (786-O) of 1.34, an Euclidean distance (A549) of 1.04 and an Euclidean distance (DU145) of 1.02. The Euclidean distance (FB) was 0.61, the Euclidean distance (HEPG2) was 0.725 and the Euclidean distance (OVCAR4) was 2.
For `COc1ccc(C(CN(C)C)C2(O)CCCCC2)cc1` (stereo not given) [Venlafaxine], the Euclidean distance (786-O) was 0.992, the Euclidean distance (A549) was 0.49 and the Euclidean distance (FB) was 0.691. For the same compound, the Euclidean distance (HEPG2) was 0.558 and the Euclidean distance (OVCAR4) was 1.02.
`CC(=O)OC12COC1CC(O)C1(C)C(=O)C(O)C3=C(C)C(O)CC(O)(C(OC(=O)c4ccccc4)C21)C3(C)C` (stereo not given) [10-Deacetylbaccatin-III] gave an Euclidean distance (786-O) of 1.79, an Euclidean distance (A549) of 1.11 and an Euclidean distance (DU145) of 0.834. For the same compound, the Euclidean distance (FB) was 1.7, the Euclidean distance (HEPG2) was 1.38 and the Euclidean distance (OVCAR4) was 1.4.
With `COc1ccc(C(=O)N2CCCC2=O)cc1` [Aniracetam] the Euclidean distance (786-O) was 0.962, the Euclidean distance (A549) was 1.09 and the Euclidean distance (FB) was 1.01. It also gave an Euclidean distance (HEPG2) of 0.635 and an Euclidean distance (OVCAR4) of 1.07.
`O=C(C[S+]([O-])C(c1ccccc1)c1ccccc1)NO` (stereo not given) [Adrafinil] showed an Euclidean distance (786-O) of 1.35, an Euclidean distance (A549) of 0.729 and an Euclidean distance (DU145) of 0.936. The Euclidean distance (FB) was 0.942, the Euclidean distance (HEPG2) was 0.585 and the Euclidean distance (OVCAR4) was 1.57.
Compound `O=C(O)CNC(=O)c1c(O)c2ccccc2n(Cc2ccccc2)c1=O` has an Euclidean distance (786-O) of 0.98, an Euclidean distance (A549) of 0.849 and an Euclidean distance (DU145) of 1.14. It also gave an Euclidean distance (FB) of 1.06, an Euclidean distance (HEPG2) of 0.682 and an Euclidean distance (OVCAR4) of 0.719.
Work on `c1ccc2c(c1)Sc1ccccc1N2CC1CN2CCC1CC2` (stereo not given) [Mequitazine] yielded an Euclidean distance (786-O) of 2.14, an Euclidean distance (A549) of 1.44 and an Euclidean distance (DU145) of 1.35. It also gave an Euclidean distance (FB) of 2.64, an Euclidean distance (HEPG2) of 2.43 and an Euclidean distance (OVCAR4) of 1.19.
`COc1cc(C)[nH]c(=O)c1CNC(=O)c1c(C)n([C@H](C)C2CCN(CC(F)(F)F)CC2)c2ccccc12` gave an Euclidean distance (786-O) of 1.35, an Euclidean distance (A549) of 1.09 and an Euclidean distance (FB) of 1.42. For the same compound, the Euclidean distance (HEPG2) was 0.588 and the Euclidean distance (OVCAR4) was 0.987.
Compound `O=c1cccc2n1C[C@@H]1CNC[C@H]2C1` [Cytisine] has an Euclidean distance (786-O) of 1.35, an Euclidean distance (A549) of 0.65 and an Euclidean distance (FB) of 1.05. The Euclidean distance (HEPG2) was 1.09 and the Euclidean distance (OVCAR4) was 2.07.
Compound `CCCCCc1cc(O)cc(O)c1` [Olivetol] has an Euclidean distance (786-O) of 1.12, an Euclidean distance (A549) of 0.742 and an Euclidean distance (DU145) of 0.801. It also gave an Euclidean distance (FB) of 0.7, an Euclidean distance (HEPG2) of 0.393 and an Euclidean distance (OVCAR4) of 0.946.
`CN1C(=O)CCS(=O)(=O)C1c1ccc(Cl)cc1` (stereo not given) [Chlormezanone] gave an Euclidean distance (786-O) of 1.52, an Euclidean distance (A549) of 0.681 and an Euclidean distance (FB) of 0.695. It also gave an Euclidean distance (HEPG2) of 0.59 and an Euclidean distance (OVCAR4) of 1.23.
Work on `C[C@]12CCC(=O)C(O)=C1CC[C@@H]1[C@@H]2CC[C@]2(C)C(=O)CC[C@@H]12` [Formestane] yielded an Euclidean distance (786-O) of 1.02, an Euclidean distance (A549) of 0.913 and an Euclidean distance (FB) of 1.08. It also gave an Euclidean distance (HEPG2) of 0.763 and an Euclidean distance (OVCAR4) of 0.703.
For `Cc1ccccc1-n1c(CF)nc2ccc(N)cc2c1=O` [Afloqualone], the Euclidean distance (786-O) was 0.926, the Euclidean distance (A549) was 0.643 and the Euclidean distance (DU145) was 0.714. For the same compound, the Euclidean distance (FB) was 1.21, the Euclidean distance (HEPG2) was 0.422 and the Euclidean distance (OVCAR4) was 0.949.
`C=CC(=O)N[C@H]1C=C(C)c2c(-c3cnc4ccccc4c3)c3c(N)ncnc3n2C1` was tested, and the Euclidean distance (786-O) was 1.49, the Euclidean distance (A549) was 1.6 and the Euclidean distance (FB) was 1.95. The Euclidean distance (HEPG2) was 1.26 and the Euclidean distance (OVCAR4) was 1.39.
